Measured values as given in PubChem BioAssay AID2410 (Southern Research Specialized Biocontainment Screening …, 2010).
Among all 2,500 compounds or so, about 2,100 (84%) were called active.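 Rule for the calls: active = toxic compounds, whose cell viability fell below 70% of untreated control cells; inactive = the rest.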 So high a share suggests a set chosen from earlier hits. Not all results are given here. Where a call stands in place of a potency, no number is given. Potency and affinity values are given separately.

Assay: viability of uninfected HEp-2 cells – cell-based, HTS, cytotoxicity control for RSV inhibitor project, dose response (AID 2410);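 note: cells exposed to compound for six days before readout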
Details: HEp-2 viability, luminescence, cytotoxicity counter-screen; series mostly up to 50 µM

Row | Structure (SMILES) | outcome
1 | CCC(CC)NC(=O)COC(=O)c1ccc(NS(=O)(=O)c2ccc3c(c2)OCCO3)cc1 | inactive
2 | CCOC(=O)c1cc(CC)sc1NC(=O)c1ccc2c(c1)OCCO2 | inactive
3 | Cc1cccc(Nc2nc(OCC#N)nc(N(C)C)n2)c1 | inactive
4 | Cc1ccc(S(=O)(=O)N2CCN(CCO)CC2)cc1-c1nnc2c3ccccc3c(C)nn12 | inactive
5 | Cc1ccnc(NS(=O)(=O)c2ccc(NC(=O)Cc3ccccc3)cc2)n1 | inactive
6 | Cc1ccc(C2=NN(C(=O)COc3ncnc4ccccc34)C(c3ccco3)C2)cc1 (stereo not drawn) | inactive
7 | O=C1CN2C(=Nc3ccc(Cl)cc3C2c2ccccc2)CN1 (stereo not drawn) | inactive
8 | O=C1CC(Sc2nnc(-c3ccccc3)o2)C(=O)N1c1ccccc1 (stereo not drawn) | inactive
9 | CN(CCO)c1nc(N)c2c(N)nc3c(c2c1C#N)CC(=O)N3Cc1cccs1 | inactive
10 | Clc1cccc(Nc2ncnc3c2cnn3-c2ccccc2)c1 | inactive
11 | Cc1ccc2nc(NC(=O)CCn3c(=O)sc4ccccc43)sc2c1 | inactive
12 | CCOc1ccc2nc(NC(=O)Cc3cccs3)sc2c1 | inactive
13 | COc1cc(NC2c3ncccc3C(=O)N2Cc2ccco2)cc(OC)c1OC (stereo not drawn) | inactive
14 | Cc1ccc(-n2nc3c(=O)n(CCCC(=O)NCC(C)c4ccccc4)nc(C)c3c2C)cc1 (stereo not drawn) | inactive
15 | CC(C(=O)N=Nc1c(O)[nH]c2ccccc12)n1cnc2ccccc2c1=O (stereo not drawn) | inactive
16 | CCOC(=O)Cc1nnc(Nc2ccc(C)cc2)c2ccccc12 | inactive
17 | COC(=O)c1c(NC(NC(=O)C(C)(C)C)C(Cl)(Cl)Cl)sc2c1CCC2 (stereo not drawn) | inactive
18 | Cc1ccc(OCc2ccc(Br)cc2)c([N+](=O)[O-])n1 | inactive
19 | COc1ccc(CNC(=O)CCCn2nc(C)c3c(C)n(-c4ccc(C)cc4)nc3c2=O)cc1 | inactive
20 | O=C(CSc1nc2nc3c(cc2c(=O)n1-c1ccccc1)CCCC3)Nc1cccc2ccccc12 | inactive
21 | Nc1c2c(nc3sc4c(c13)CCCC4)-c1ccccc1CC2 | inactive
22 | Cc1noc(C)c1C(=O)OC(C)C(=O)Nc1ccc(S(=O)(=O)NC(C)C)cc1 (stereo not drawn) | inactive
23 | CCCCc1cc(=O)oc2c3c(cc(OCC(=O)N4CCC[C@H]4C(=O)O)c12)OC(C)(C)CC3 | inactive

Row | Structure (SMILES) | outcome
24 | Cc1cc(C)c2c(n1)sc1c(N3CCCCC3)ncnc12 | inactive
25 | COc1ccc(Cl)cc1NS(=O)(=O)c1c(C)[nH]c(C)c1C(=O)N1CCCCC1 | inactive
26 | COc1ccc(N(CC(=O)NC2CCCC2)C(=O)c2ccc(C)s2)c(OC)c1 | inactive
27 | CCCc1c(C(=O)Nc2ccc(C(F)(F)F)cc2)cnn1-c1ccccc1 | inactive
28 | Cc1cc(C)c(C)c(C(=O)CSc2nnc(-c3ccc4[nH]c(C)c(C)c4c3)o2)c1C | inactive
29 | Cc1c(NC(=O)CN2C(=O)c3ccccc3C2=O)c(=O)n(-c2ccccc2)n1C | inactive
30 | C/C(N)=C(/C#N)C(=O)COC(=O)CNS(=O)(=O)c1ccc2ccccc2c1 | inactive
31 | COc1ccc(S(=O)(=O)NCc2ccco2)cc1-c1nnc2c3ccccc3c(C)nn12 | inactive
32 | O=c1cc(-c2ccc(O)c(O)c2)oc2c(C3O[C@H](CO)[C@@H](O)[C@H](O)[C@H]3O)c(O)cc(O)c12 (stereo partly drawn) | inactive
33 | COc1ccc(OC)c(-c2nc3c(C)n[nH]c(=O)c3[nH]2)c1 | inactive
34 | COc1ccc(C(C)=O)cc1COc1ncnc2ccccc12 | inactive
35 | COc1ccc2c(CC(=O)Nc3ccc(OC)c(NS(=O)(=O)c4ccc(F)cc4)c3)coc2c1 | inactive
36 | Cc1ccc(-c2n[nH]c(=S)n2/N=C/c2ccncc2)cc1 | inactive
37 | COCCNC(=O)c1cc2c(s1)-c1ccc(Cl)cc1SC2 | inactive
38 | Clc1ccc(Nc2ccc3ccccc3n2)cc1 | inactive
39 | Cc1cc2cc(C)c(NCCNC(=O)c3ccccc3F)nc2cc1C | inactive
40 | O=C(NC1=NCCS1)c1ccc(-c2ccc(Cl)cc2)o1 | inactive
41 | CCOC(=O)N1CCN(C(=O)CSc2nnc(-c3ccc(C)c(C)c3)o2)CC1 | inactive
42 | O/N=C/c1ccccc1OCc1ccc(Cl)cc1 | inactive
43 | O=C(O)c1nn(CCOc2c(Cl)cccc2Cl)c(=O)c2ccccc12 | inactive
44 | O=C(Nc1ccc(Cl)cc1Cl)C1=Cc2ccccc2OC1 | inactive
45 | COc1ccc(C(=O)Nc2cccc3c2CCCC3)c(OC)c1 | inactive
46 | O=C(O)c1ccc(N/N=C/c2cc(Br)cs2)cc1 | inactive

Row | Structure (SMILES) | outcome
47 | CCOc1cccc(C(=O)Nc2ccc(NC(=O)c3ccccc3)c(C)c2)c1 | inactive
48 | CCOc1ccc(NC(=O)c2csc3c2CCCC3)cc1 | inactive
49 | COc1ccc(CCNC(=O)c2ccc(N(C)S(=O)(=O)c3ccc(C)cc3)cc2)cc1 | inactive
50 | COc1ccc2[nH]cc(C(=O)CN3CCN(C4CCCCC4)CC3)c2c1 | inactive
51 | CC1(C)Cc2cccc(C(=O)Nc3ccc(F)cc3F)c2O1 | inactive
52 | O=C1c2ccccc2C(=O)N1CC1c2ccccc2CCN1C(=O)C1CCCCC1 (stereo not drawn) | inactive
53 | O=c1c2ccccc2nc(/C=C/c2ccc(Br)cc2)n1CCCO | inactive
54 | CC(=O)N1CCN(C2=NC(=O)/C(=C/c3ccc(OS(=O)(=O)c4ccccc4)cc3)S2)CC1 | inactive
55 | CCn1nc(NC(=O)c2ccccc2)c2cc3cccc(C)c3nc21 | inactive
56 | Cc1csc2c(=O)sc(NC(=O)c3ccc(F)cc3)nc12 | inactive
57 | N#Cc1c(-c2c(Cl)cccc2Cl)noc1/C=C/Nc1ccc(C(=O)O)cc1 | inactive
58 | Cc1[nH]c2ccccc2c1/C=N/Nc1ccc([N+](=O)[O-])cc1 | inactive
59 | Cc1ccc(-c2nc(-c3cccnc3)no2)c(C)c1 | inactive
60 | COc1ccc2nc(/C=N/NC(=O)[C@H](C)NC(=O)OC(C)(C)C)ccc2c1 | inactive
61 | CC(=O)Nc1cccc(-c2csc(Nc3cccc(C)n3)n2)c1 | inactive
62 | CCOC(=O)c1cccc(NC(=O)Nc2cc(OC)ccc2OC)c1 | inactive
63 | N=C1SCC(=O)N1c1nc(-c2ccccc2)cs1 | inactive
64 | CS(=O)(=O)c1ccccc1C(=O)Nc1ccc(-c2nc3ccccc3o2)cc1 | inactive
65 | CSc1nnc(-c2ccc(Cl)cc2Cl)o1 | inactive
66 | CCOc1ccc2nc3c(cc2c1)CN(CCCO)C(=NCCOC)S3 | inactive
67 | O=[N+]([O-])c1ccc2c(c1)nnn2-c1ccccc1 | inactive
68 | CCN(CC)c1nc(Nc2ccc(Cl)cc2)nc(OCC#N)n1 | inactive
